We go through 37 compounds from PubChem BioAssay (EPA / NIEHS).

Several values for one entry are separate records, joined by “and”; a condition that tells them apart may be missing. Equal values may be shown once. Some structures have more than one record in an assay (separate samples or runs), and their calls can disagree. Activity calls are given as the source filed them. Rule for the calls: active = hit-call score of the fitted dose curve at least 0.9, where 1 is the maximum; inactive = score below 0.9.

The nature of this assay: ATG_TGFb_CIS: Attagene CIS-FACTORIAL HepG2 Assay for human Transforming Growth Factor (TGF) (AID 2282967). Particulars: HepG2 Attagene CIS TGFb reporter, mRNA transcription; actives raise or lower the signal. On the procedure: ATG_CIS is a cell-based, multiplexed-readout assay that uses HepG2, a human liver cell line, with measurements taken at 24 hours after chemical dosing in a 24-well plate.ATG_TGFb_CIS is one of 52 assay component(s) measured or calculated from the ATG_CIS assay. It is designed to make measurements of mRNA induction, a form of inducible reporter, as detected with fluorescence intensity signals by Reverse transcription polymerase chain reaction (RT-PCR) and Capillary electrophoresis technology.Data from the assay component ATG_TGFb_CIS was analyzed into 1 assay endpoint. This assay endpoint, ATG_TGFb_CIS, was analyzed with bidirectional fitting relative to DMSO as the negative control and baseline of activity. Using a type of inducible reporter, measures of mRNA for gain or loss-of-signal activity can be used to understand the reporter gene at the transcription factor-level as they relate to the gene TGFB1. Furthermore, this assay endpoint can be referred to as a primary readout, because this assay has produced multiple assay endpoints where this one serves a reporter gene function. To generalize the intended target to other relatable targets, this assay endpoint is annotated to the growth factor intended target family, where the subfamily is transforming growth factor beta.
Human liver HepG2 cells are transiently transfected with multiple reporter transcription units (MRTUs) in 6-well plates using FuGene 6 reagent (Roche; 3 ml FuGene/1 mg DNA). The MRTU constructs are regulated by a cis-regulating element (promoter). […] A major difference between the CIS and TRANS system is that in CIS activities of endogenous TFs are measured, whereas the TRANS assay evaluates changes in activities of exogenous, chimeric NR-Gal4 proteins. […] At the end of 24 hour incubation, total RNA was isolated using TriZol reagent (Invitrogen). The isolated RNA is then reverse-transcribed using oligo(dT) primer and Mo-MLV reverse transcriptase (Invitrogen) with DNAse I (Ambion) treatment for 30 min. The one-tenth of the produced cDNA was amplified by PCR using Taq DNA polymerase (Invitrogen) and two reporter sequence-specific primers. The PCR products were fluorescently labeled by primer extension with 6-arboxyfluorescein (6-FAM) 5'-labeled reporter sequence-specific primer (2 min at 95 C, 20 s at 68 C and 10 min at 72 C) and these products were digested with 5U of HpaI (New England Biolabs) for 2h at 37 C. The fragments were purified using Qiaquick PCR columns (Qiagen), analyzed on an ABI 3130xL genetic analyzer (Applied Biosystems) with peak positions identified by using a set of X-rhodamine (ROX)-labeled MapMarker1000 molecular weight standards (BioVentures). The raw capillary electrophoresis data was processed using Attagraph software (Attagene).
As for `NCC(F)(F)C(F)(F)C(F)(F)C(F)(F)C(F)(F)C(F)(F)C(F)(F)F`, the compound was classed as inactive.

With `FC(F)(I)C(F)(F)C(F)(F)C(F)(F)C(F)(F)C(F)(F)I`, the compound was classed as inactive.

For the compound `C#C[C@]1(O)CC[C@H]2[C@@H]3CCC4=CC(=O)CC[C@@H]4[C@H]3CC[C@@]21C`, the call was inactive.

`C=C(C)C(=O)OCCC(F)(F)C(F)(F)C(F)(F)C(F)(F)C(F)(F)C(F)(F)F`: the compound was classed as inactive.

Take `Cc1ccc(S(=O)(=O)O)c(C)c1`: the outcome was inactive.

Consider `OCCC(F)(F)C(F)(F)C(F)(F)C(F)(F)C(F)(F)C(F)(F)C(F)(F)C(F)(F)F`, for which the compound was classed as inactive.

For `COCC(C)O` (stereo not given), the result was inactive.

Regarding `CCCCCCCC(=O)O`, the call was inactive.

As to `CC(C)(C)c1cccc(C(C)(C)C)c1O`, the compound was classed as inactive.

As for `CCCCCCCCCCCCCCCS(=O)(=O)Oc1ccccc1`, the outcome was inactive.

Take `CC(C)CCCCCCOC(=O)CCCCC(=O)OCCCCCCC(C)C`: the result was inactive.

Regarding `CCCOc1sc(C(=O)N2CCC(c3cc(CN)ccc3F)CC2)c(C)c1Br`, the call was inactive.

Take `CCCCCCCCCCCCN1CCCC1=O`: the compound was classed as inactive.

On to `CCC(=C(c1ccc(O)cc1)c1ccc(OCCN(C)C)cc1)c1ccccc1`, for which the result was inactive.

As usually defined, the AC50 is the midpoint of the concentration-response curve, whichever way the signal moves. As to `CC#C[C@]1(O)CC[C@H]2[C@@H]3CCC4=CC(=O)CCC4=C3[C@@H](c3ccc(N(C)C)cc3)C[C@@]21C`, the result was inactive; the AC50 was 8.06 µM (active) and 26.5 µM (active).

As to `CCN(CC)CCNc1ccc(CNC=O)c2sc3ccc(OC)cc3c(=O)c12`, the outcome was inactive.

Regarding `CC(O)C(=O)O` (stereo not given), the call was inactive.

As for `CCc1nn(C2CCCCC2)c2cc(C3(C#N)CCC(C(=O)O)CC3)ccc12` (stereo not given), the compound was called inactive.

On to `CCCCCCCCCCCCc1ccccc1S(=O)(=O)O`, for which the compound was called inactive.

Regarding `CCCCCCCCC(=O)O`, the result was inactive.

As for `CC(=O)CC(C)(C)O`, the result was inactive.

Regarding `O=C1OC2(c3ccccc31)c1cc(Br)c(O)c(Br)c1Oc1c2cc(Br)c(O)c1Br`, the compound was called inactive.

Regarding `OCCC(F)(F)C(F)(F)C(F)(F)C(F)(F)C(F)(F)C(F)(F)F`, the AC50 is 157 µM (active) and the compound was called inactive.

On to `N#C[C@@H]1CC(F)(F)CN1C(=O)CNC1CC2CCC(C1)N2c1ncccn1` (stereo not given in full), for which the compound was classed as inactive.

As for `NC(=O)N1C(=O)C(C(=O)c2cc(Cl)cs2)c2cc(F)c(Cl)cc21` (stereo not given), the result was inactive.

For the compound `CC[C@H](c1ccc(O)cc1)[C@@H](CC)c1ccc(O)cc1`, the result was inactive.

Consider `CCCCC[C@H](O)CC(=O)CCc1ccc(O)c(OC)c1`, for which the call was inactive.

Turning to `CN1CCC[C@H]1c1cccnc1`, the outcome was inactive.

As to `CCCCCCCCCCCCCC[N+](C)(C)C`, the outcome was inactive.

For `C[C@@H]1C[C@H]2[C@@H]3CCC4=CC(=O)C=C[C@]4(C)[C@@]3(F)[C@@H](O)C[C@]2(C)[C@@]1(O)C(=O)COP(=O)(O)O`, the AC50 was 0.473 µM (active) and the call was inactive.

For the compound `CCCCOCCO`, the result was inactive.

As for `Oc1cc2ccccc2c2ccccc12`, the compound was classed as inactive.

On to `CC(=O)NC1(c2cccc(F)c2)CCN(CC[C@@]2(c3ccc(Cl)c(Cl)c3)CN(c3ccccc3)C(=O)CO2)CC1`, for which the compound was classed as inactive.

As for `CN1CCN(c2ccccc2/C=C2\SCCN(c3ccc(Cl)c(Cl)c3)C2=O)CC1`, the outcome was inactive.

`Cc1cc(CCN2CCN(c3nsc4ccccc34)CC2)cc2c1NC(=O)CC2(C)C`: the compound was classed as inactive.

For the compound `CCCOC(=O)c1ccc(O)cc1`, the compound was called inactive.

Regarding `O=C(OCCOCCOC(=O)c1ccccc1)c1ccccc1`, the compound was called inactive.
